PAFAH1B2 inh: blocks human PAF acetylhydrolase 1b catalytic subunit 2. inhibition, % at 3.39 µM. 340,000 compounds, 1.2% hits. recombinant PAFAH1B2, FP-rhodamine activity probe, fluorescence polarization. P68402;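 active = inhibition above the mean of all tested compounds plus 3 SD, cut at about 24% in these data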;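 also: 0% = enzyme with DMSO and 100% = wells lacking PAFAH1B2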
Target sequence (P68402 whole entry, looked up): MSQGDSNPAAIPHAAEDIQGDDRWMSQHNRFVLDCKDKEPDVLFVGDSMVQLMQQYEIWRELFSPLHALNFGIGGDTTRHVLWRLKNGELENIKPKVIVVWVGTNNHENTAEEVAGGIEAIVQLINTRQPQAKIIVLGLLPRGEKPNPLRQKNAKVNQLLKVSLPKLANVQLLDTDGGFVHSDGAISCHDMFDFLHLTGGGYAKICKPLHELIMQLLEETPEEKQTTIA
PAFAH2 inh: inhibitors of human PAFAH2. Q99487. recombinant PAFAH2, FP-rhodamine activity probe, fluorescence polarization. inhibition, % at 3.39 µM. 340,000 compounds, 0.99% hits;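 active = inhibition above the mean over all tested compounds plus 3 SD, cut at about 30% in these data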;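 also: inhibitors block probe labeling of enzyme so polarization drops; 0% = enzyme with DMSO and 100% = wells lacking PAFAH2 protein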
ZTA counter: ZTA (EBV) inhibition in EBNA-1 counter-screen | P03206 | inhibition, % at 11 µM | AID 2234 | ZTA-DNA binding, fluorescence polarization | 320,000 compounds, 0.15% hits; in the data active = inhibition above about 33%
Target sequence (P03206 whole entry, looked up): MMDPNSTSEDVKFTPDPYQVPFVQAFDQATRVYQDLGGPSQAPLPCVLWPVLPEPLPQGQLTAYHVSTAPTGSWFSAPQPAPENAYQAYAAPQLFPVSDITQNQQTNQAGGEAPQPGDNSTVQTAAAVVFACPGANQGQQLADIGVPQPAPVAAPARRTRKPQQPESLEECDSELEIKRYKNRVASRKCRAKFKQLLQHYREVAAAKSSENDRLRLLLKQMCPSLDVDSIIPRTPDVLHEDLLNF
pPAFAH FP inh: inhibitors of human plasma PAF acetylhydrolase (pPAFAH) | 330,000 compounds, 1.5% hits | AID 463082 | inhibition, % at 3.39 µM | recombinant pPAFAH, FP-rhodamine probe fluorescence polarization;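 active = inhibition above the mean inhibition across the screen plus 3 SD, cut at about 25% in these data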;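 also: inhibitors block binding of the rhodamine activity-based probe so polarization drops; 0% = enzyme with DMSO and 100% = wells lacking pPAFAH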
PAFAH1B3 inh: inhibitors of human PAFAH1B3; Q15102; recombinant PAFAH1B3, FP-rhodamine probe, fluorescence polarization; inhibition, % at 3.39 µM; 340,000 compounds, 0.28% hits; AID 492972;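 active = inhibition above the screen-wide average of all tested compounds plus 3 SD, cut at about 25% in these data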;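 also: 0% = enzyme with DMSO only and 100% = wells lacking PAFAH1B3 protein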
Target sequence (Q15102 whole entry, looked up): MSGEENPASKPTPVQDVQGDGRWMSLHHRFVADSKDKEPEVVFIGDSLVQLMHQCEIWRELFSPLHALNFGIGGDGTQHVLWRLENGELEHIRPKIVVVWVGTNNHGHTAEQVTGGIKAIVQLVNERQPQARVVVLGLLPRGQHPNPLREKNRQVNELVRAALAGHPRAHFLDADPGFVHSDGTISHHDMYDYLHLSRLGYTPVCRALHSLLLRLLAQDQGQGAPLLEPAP
EBNA-1 inh: blocks EBNA-1 binding to DNA; EBNA-1 DNA binding, fluorescence polarization; inhibition, % at 14.8 µM; 300,000 compounds, 0.34% hits; AID 1950; in the data active = inhibition above about 28%
* hit, by the source's call; · = no result given. A selection: hits, their analogues and other compounds. The true share with any hit is near 2.9%.

SMILES | PAFAH1B2 inh | PAFAH2 inh | ZTA counter | pPAFAH FP inh | PAFAH1B3 inh | EBNA-1 inh
Cc1nn(-c2ccccc2)c(Cl)c1CN(C(=O)CCl)c1ccc(Cl)cc1 | 40.9* | 2.3 | 1.8 | 4.2 | 0.0 | 4.6
COC(=O)c1ccccc1NC(=O)NCc1ccncc1 | 3.9 | 1.9 | -12.9 | -1.5 | 8.6 | -2.1
CCn1c(CNC(=O)COc2ccc(C(C)C)cc2)nnc1SCC(=O)Nc1ccccc1F | 6.3 | 4.5 | -12.0 | 3.1 | 5.1 | 5.0
O=C(OCCc1ccccc1)c1cc(O)c(O)c(O)c1 | 54.9* | 16.9 | -3.2 | 14.6 | 11.8 | -4.9
CN(C)c1ccc(Cc2cc3c(O)ccc(O)c3cc(Cc3ccc(N(C)C)cc3)c2=O)cc1 | 18.4 | 39.0* | · | · | 34.0* | ·
Cc1ccc(CNC(=O)c2ccc3c(=O)c(O)c(-c4ccc(C)cc4)[nH]c3c2)cc1 | 7.7 | -21.6 | -2.7 | 26.7* | 11.5 | 3.5
CCOc1ccccc1OCC(=O)NNC(=O)Cn1cnc2c1c(=O)n(C)c(=O)n2C | 3.4 | -0.3 | 3.9 | -5.0 | -2.0 | -11.0
Cc1cc(C(=O)CSc2nc3ccccc3n2CCC#N)c(C)n1Cc1cccs1 | 4.4 | 3.9 | 16.5 | 14.6 | 6.0 | 34.1*
Cc1c(NC(=O)CSc2ccccc2Cl)c(=O)n(-c2ccccc2)n1C | 4.0 | 7.4 | -8.7 | 3.1 | -3.6 | -1.0
COC(=O)c1ccccc1S(=O)(=O)C(C)(C)C | -0.4 | -1.3 | -13.3 | 1.7 | 7.4 | 1.0
COc1ccc(CNC(=O)COC(=O)c2ccc(C(=O)c3ccccc3)cc2)cc1 | 5.3 | -0.8 | · | 31.2* | 12.8 | ·
Cn1cccc1/C=C1\SC(=S)N(NC(=O)c2ccccc2O)C1=O | 0.4 | 14.5 | 19.4 | 11.3 | 6.9 | -5.6
O=C(O)c1cc(N2C(=O)C3C4C=CC(C4)C3C2=O)ccc1N1CCOCC1 (configuration not stated) | 2.3 | -0.5 | -26.9 | 5.5 | 5.0 | -0.7
CCN(CC)c1ccc(C(=O)n2cnc3ccccc32)cc1 | 0.6 | 29.6 | -1.2 | 29.6* | 6.9 | 0.4
C/C(=C1/SC(N2CC(C)OC(C)C2)=NC1=O)c1ccccc1 (configuration not stated) | 8.0 | -1.4 | -16.9 | 28.3* | 5.7 | -2.4
O=C(CN1C(=O)C2CC=CCC2C1=O)Nc1ccc(S(=O)(=O)Nc2nccs2)cc1 (configuration not stated) | 3.4 | 4.7 | -5.9 | 1.9 | 3.9 | -14.8
COc1ccc(N(CC(=O)Nc2cc(C)ccc2C)S(=O)(=O)c2ccccc2[N+](=O)[O-])c(OC)c1 | 0.9 | -5.9 | 0.7 | 28.8* | 3.6 | -9.9
COc1cc(C2Nc3cccc4cccc(c34)N2)cc(OC)c1OC(C)=O | 7.2 | -8.3 | -1.8 | 10.8 | 31.8* | 6.2
COC(=O)CCN1CCc2cc(N=Nc3ccc([N+](=O)[O-])cc3)ccc21 | · | · | -2.3 | 1.6 | · | -14.8
CC(C)=CCC/C(C)=C/CNC(=O)C[C@H]1C[C@H](C(=O)N2CCOCC2)[C@@]2(C)c3[nH]c4cc(CCC(=O)N(C)C)ccc4c3CCN2C1=O | -2.0 | -0.7 | · | 29.9* | 2.3 | ·
CCn1cc([N+](=O)[O-])c(C(=O)Nc2ccn(C34CC5CC(CC(C5)C3)C4)n2)n1 | 29.0* | 1.1 | 11.3 | -3.1 | 9.2 | 7.6
CCc1ccccc1NC(=O)C1CCN(S(=O)(=O)c2ccc3c(c2)N(C(C)=O)CCO3)CC1 | 6.6 | 1.8 | 0.4 | 0.9 | 10.6 | 2.4
O=C(Nc1ccc(S(=O)(=O)Nc2ccc(F)cc2)cc1)c1ccc(CN2CCOCC2)cc1 | -0.4 | 4.0 | -2.3 | 34.0* | 1.1 | -1.8
Cn1c(=O)c(C#N)c(-c2ccc(F)cc2)c2cc(C(=O)c3cc(Cl)cc(Cl)c3O)cnc21 | 6.6 | 13.9 | 6.9 | 26.2* | 7.7 | 2.1
CC1CCN(C(=O)c2cccc(S(=O)(=O)N3CCN(c4ccccc4)CC3)c2)CC1 | -1.1 | 0.9 | -11.5 | 5.9 | 2.0 | -10.8
SMILES | PAFAH1B2 inh | PAFAH2 inh | ZTA counter | pPAFAH FP inh | PAFAH1B3 inh | EBNA-1 inh
COc1cc(CNc2ccc(N3CCCC3)cc2)ccc1OCc1ccccc1F | 10.8 | 4.9 | 79.2* | 20.8 | 14.2 | 65.1*
CCOC(=O)N1CCN(C(=O)COC(=O)Cc2ccc(Cl)cc2)CC1 | 4.7 | 4.4 | 11.0 | 34.1* | 7.9 | 3.2
COc1ccc(N(Cc2ccccc2)S(=O)(=O)c2cc(C(=O)O)ccc2Cl)cc1 | 3.3 | -3.3 | -3.8 | -2.8 | -1.3 | 2.9
CCCn1nnc(NC(=S)NC(=O)/C=C/c2ccco2)n1 | 3.5 | 12.5 | 14.4 | 26.3* | 4.0 | -5.5
CCCCCCC[C@@H](C/C=C/CCC(=O)N(C)C/C(=C/Cl)C/C(=C\C(=O)N1CC(OC)=CC1=O)OC)OC | 2.6 | 8.4 | · | 28.1* | 7.5 | ·
Cc1ccc(C2=C(O)C(=O)C(c3ccc(C)cc3)=C(O)C2=O)cc1 | 40.5* | 62.7* | · | · | 65.1* | ·
Cc1ccc(-n2c(C)c(C)c3c(NCCO)ncnc32)cc1 | 1.2 | 15.8 | -2.0 | 6.2 | 4.5 | -9.5
O=C(c1ccccc1NS(=O)(=O)c1ccc(F)cc1)N1CCOCC1 | -2.0 | 2.9 | 2.5 | -1.2 | -1.1 | -10.2
Cc1ccccc1NS(=O)(=O)c1ccc(OCCNS(C)(=O)=O)cc1 | -5.9 | 0.3 | -7.0 | 31.9* | 0.6 | -3.7
CC(C)NC(=O)N(C)C[C@@H]1Oc2c(NC(=O)C3CCOCC3)cccc2C(=O)N([C@@H](C)CO)C[C@H]1C | 2.0 | -0.7 | · | 1.8 | 6.8 | ·
Cc1ccc(S(=O)(=O)Nc2cccc(Cl)c2)cc1NC(=O)C1CC1 | 1.9 | 9.3 | · | 33.7* | 13.7 | ·
Cc1ccc(NC(=S)N2CCCCC2CO)cc1C (configuration not stated) | 1.7 | 4.5 | -3.0 | -0.9 | 9.8 | -2.5
O=C(N/N=C/c1cc([N+](=O)[O-])ccc1O)C12CC3CC(CC(C3)C1)C2 | 42.3* | 90.5* | 6.6 | 5.6 | 6.9 | -3.4
CC(=O)c1ccc(Nc2ccc(-c3ccccc3F)nn2)cc1 | 3.1 | -2.5 | 2.3 | -0.1 | 2.6 | -6.8
CC(=O)N1CCN=C1SCc1cccc(F)c1 | 5.2 | -4.0 | 6.7 | -4.2 | -2.0 | -11.7
Clc1ccc(N2CCN(/N=C/c3ccncc3)CC2)cc1 | 26.9* | 4.2 | 4.3 | 5.4 | 1.1 | 6.2
Cc1c(Cl)cccc1NC(=O)CSCc1cc(=O)[nH][nH]1 | 1.7 | -1.6 | -10.5 | 24.9* | 1.4 | -2.1
Cn1c(=O)c2c(nc(NC3CCCCC3)n2CC(=O)C23CC4CC(CC(C4)C2)C3)n(C)c1=O | 24.6* | 6.8 | -8.2 | 1.6 | -6.0 | -7.2
CC1CCN(C(=O)COC(=O)Cc2ccc(Br)cc2)CC1 | 11.3 | 0.7 | 5.0 | 28.5* | 5.5 | 9.6
O=S(=O)(Cc1ccc(Cl)cc1)Oc1ccc(Cl)cc1 | 24.8* | -1.2 | · | · | 4.8 | ·
CC(C)CNC(=O)COC(=O)c1ccc([N+](=O)[O-])cc1Cl | 3.1 | 14.9 | 10.6 | 29.4* | 3.6 | -7.1
COc1ccc(CCNC(=O)COC(=O)c2ccc(C)s2)cc1OC | 7.0 | 5.8 | -2.4 | -0.8 | 6.5 | ·

Compound activity from PubChem BioAssay.
